Compound activity (PubChem BioAssay)
L3MBTL1 block = blocks human L3MBTL1. Q9Y468. AlphaScreen L3MBTL1–H3K9me1 peptide binding. Potency, µM (doses to about 57.1 µM), for inactives: at the top dose activity, negative = inhibition, most hits filed as inhibitors. actives 0.66% (n = 230,000). AID 485360; note: % is set by controls: 0 for no effect and ±100 for the full control effect; nearly all actives have a fitted effect of over 60% in size
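L3MBTL1 50 nM + b-AHA-H3(1-15)K9me1 75 nM, 30 min RT; compound added, 30 min RT; streptavidin donor/Ni-chelate acceptor beads 10 ug/mL each final, 30 min RT dark; AlphaScreen read.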
Sfp inh = Sfp phosphopantetheinyl transferase inhibition; Q9F4F7; Biochemical Sfp PPTase activity, qHTS; Potency, µM, for the others: largest response in the series, negative = inhibition, usual class: inhibitors; actives 3.5% (n = 310,000);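 note: the enzyme is Sfp with the accession as filed and its product quenches rhodamine fluorescence; 0% = enzyme reaction without inhibitor and -100% = no enzyme wells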
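Fluorescence-quenching assay with 15 nM Sfp, 5 uM rhodamine-CoA and 12.5 uM BHQ-2-labelled ybbR peptide in pH 7.6 Hepes/MgCl2 buffer. Enzyme was pre-incubated with compound for 15 min at room temperature. Rate was taken from the 30-min fluorescence change (525/598 nm).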
BAZ2B block = inhibitors of human BAZ2B bromodomain | Q9UIF8 | Potency, µM (titrated, usually from 114 µM), for the others: at the highest dose activity change, negative = inhibition, actives largely listed as inhibitors | actives 4.4% (n = 360,000) | AID 504333 | AlphaScreen BAZ2B-H3K14Ac peptide displacement; note: % is set by controls: 0 for no effect and ±100 for the full control effect; nearly all actives have a fitted effect of over 60% in size
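AlphaScreen displacement: compounds (up to 110uM) incubated 30 min at room temperature with a preformed 50 nM BAZ2B/50 nM biotinylated H3K14Ac peptide complex in PBS pH 7.4 with Tween-20. Donor and acceptor beads at 10 ug/mL final added, 20 min light-protected before reading.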
G9a inh = G9a (human) methyltransferase inhibition | actives 8.8% (n = 350,000) | G9a H3K9 monomethylation, AlphaScreen, 2 h | Potency, µM (titrated, usually from 102 µM), inactives show top-dose activity, negative = inhibition, usual class: inhibitors | Q96KQ7 | AID 504332; note: % is set by controls: 0 for no effect and ±100 for the full control effect; nearly all actives have a fitted effect of over 75% in size
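AlphaScreen read-out: biotin-H3K9 peptide (500 nM) methylation by 20 nM enzyme with 20 uM SAM, 2 h at room temperature after 15 min compound preincubation; anti-monomethyl H3K9 antibody plus donor/acceptor beads, 10 min dark.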
JMJD2A Tudor inh = inhibitors of human JMJD2A Tudor domain | actives 4.4% (n = 390,000) | AlphaScreen JMJD2A-Tudor / H3K4me3 peptide binding | Potency, µM (top dose mostly 114 µM), for the others: at the highest dose activity change, negative = inhibition, hits mostly inhibitors | AID 504339; note: % is set by controls: 0 for no effect and ±100 for the full control effect; nearly all actives have a fitted effect of over 50% in size
HP1b binding inh = blocks HP1-beta chromodomain binding to methylated histone tails; AlphaScreen HP1-beta / biotin-H3K9me3 peptide binding; Potency, µM (top dose mostly 114 µM), without a hit: at the highest dose activity change, negative = inhibition, hits mostly inhibitors; actives 0.56% (n = 390,000); AID 540317; note: nearly all actives have a fitted effect of over 70% in size
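HP1-beta protein (50 nM final) preincubated 30 min at room temperature with biotinylated H3(1-18)K9me3 peptide (50 nM) in PBS pH 7.4, 0.01% Tween-20, then compound added for 30 min. AlphaScreen streptavidin donor/nickel chelate acceptor beads (10 ug/mL final), 30 min dark, luminescence read.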
Numbers without * were called inactive; ? = inconclusive; / = not tested or not shown; [ ] = remark or other dose. Compounds with a hit are over-represented: about 12% of the library has one in this group of screens. Calls come from the whole dose curve; as a rule, active = well fitted curve in the direction sought with a large enough effect; inconclusive = small, poorly fitted or top-dose-only effect, or another doubt; inactive = no such curve, though single readings can be large; an effect the other way counts as inactive or inconclusive. Potency is the fitted concentration of half-maximal effect.

SMILES	L3MBTL1 block	Sfp inh	BAZ2B block	G9a inh	JMJD2A Tudor inh	HP1b binding inh
COc1ccc(N2CCN(S(=O)(=O)c3ccc(-c4ccno4)cc3OC)CC2)cc1	/	/	22µM*	10µM*	?	-6%
COc1ccc(OC)c(CNC(=O)c2ccc3c(c2)c(C)c(C)n3Cc2ccc(Cl)cc2)c1	/	/	-33%	-44%[59 µM]	?	11%
Cc1ccc(-c2cc(C(=O)N(C)CC(=O)Nc3ccccc3Br)c3ccccc3n2)o1	1%	/	-1%	8.9µM*	?	0%
COc1cc(CN2CCSCC2)c([N+](=O)[O-])cc1OC	-8%	?	?	/	2.2µM*	?
Cc1cccc(CSc2nc3c(c(-c4cccs4)c2C#N)CN(C)CC3)c1	-6%	-26%	-37%	?	?	7%
COCCn1c(C23CC4CC(CC(C4)C2)C3)n[nH]c1=S	-1%[11.4 µM]	32µM*	-5%	?	7.1µM*	28%
O=C(CCC(=O)NCCO)NCCO	/	11%	-22%	-27%	-6%	37%
Cc1ccc(/C=C2/NC(=O)N(Cc3ccccc3F)C2=O)o1	-3%	14µM*	3%	32µM*	?	-7%
CCCOc1ccc(C(=O)NNC(=S)NC(=O)c2ccccc2[N+](=O)[O-])cc1	-9%[2.29 µM]	31%	-8%	43%[0.501 µM]	-29%	7%
COc1ccc(C(=O)NC(=S)N2CCOCC2)cc1OC	8%	?	-30%	50µM*	-16%	9%
CC1=NN(c2ccccc2)C(=O)C1C(=O)c1cc([N+](=O)[O-])cc([N+](=O)[O-])c1 (configuration not stated)	/	14%	?	11µM*	-22%	30%
CC(C)CN(CCCNC(=O)c1cn(C)c2ccc(S(=O)(=O)N(C)C3CCCCC3)cc2c1=O)CC(C)C	/	/	/	2%[59 µM]	-14%	13%
COc1cc(/C=C2\SC(N)=NC2=O)cc(Cl)c1O	4%[2.29 µM]	4%	-37%	8%[0.501 µM]	-10%	27%
CCOc1ccc(NC(=O)CSc2nnc3scc(-c4ccccc4)n23)cc1	/	/	3%	-28%[59 µM]	-5%	19%
CCN(CC)C(=O)c1sc2nc(-c3cccs3)cc(-c3ccc(Cl)cc3)c2c1N	-4%	79µM*	30%[57.1 µM]	0%	47%	175%
CS(=O)(=O)N(CC(=O)NCc1ccco1)c1ccc(OCc2ccccc2)cc1	6%	?	71µM*	/	?	?
O=C(COc1ccccc1F)Nc1ccccc1C(=O)OCc1cc(=O)n2nc(C3CC3)sc2n1	/	/	-3%	3%[12.7 µM]	0%	41%
CSc1ccc(/C=N/Nc2cccc(C(=O)O)c2)cc1	5µM*	12%	8.9µM*	4µM*	4µM*	10µM*
Cc1[nH]c2ccc(-c3n[nH]c(=S)n3Cc3ccccc3)cc2c1C	-17%	-28%	?	7.9µM*	?	9%
N#CCCn1c(=O)c(-c2cccs2)nc2cnc(N3CCNCC3)nc21	/	-8%	/	-16%[12.7 µM]	/	/
S=C1SCN(Cc2cccnc2)CN1Cc1ccccc1	/	-20%	-28%	1%	-5%	24%
CC(=O)c1cc(Cl)ccc1OCC(=O)Nc1cccc(S(=O)(=O)N2CCCC2)c1	25%	/	21%	7.1µM*	1%	32%
COc1ccccc1CN1CCN(Cc2nc(-c3ccc(C)cc3)oc2C)CC1	-2%	7%	-33%	21%	?	17%
CCC(CC)N1CCN(Cc2nc3ccc([N+](=O)[O-])cc3c(=O)n2-c2ccccc2F)CC1	/	2%	-3%	-21%	-18%	-16%
COc1ccc(C2C(=O)N(C3CCCCC3)CC(=O)N2CCc2ccc(OC)c(OC)c2)cc1 (configuration not stated)	/	/	-3%	-5%[59 µM]	-21%	4%
SMILES	L3MBTL1 block	Sfp inh	BAZ2B block	G9a inh	JMJD2A Tudor inh	HP1b binding inh
Cn1cc(S(=O)(=O)N2CCc3ccccc32)cc1C(=O)Nc1ccc(C(F)(F)F)cc1	/	/	-36%	?	?	-17%
Cc1cc(C)n2c(SCC(=O)N(CC(C)C)c3c(N)n(CC(C)C)c(=O)[nH]c3=O)nnc2n1	-9%	?	0%	18µM*	-12%	26%
CCOc1ccccc1NC(=O)c1ccc(S(=O)(=O)N2CCOCC2)cc1	6%	10%	2%	0%	-5%	40%
CC(C)(C)Cc1nnc(NC(=O)c2ccc3c(c2)OCO3)s1	/	-99%	-15%	8.9µM*	-19%	?
COCCN(C(=S)Nc1c(C)cc(C)cc1C)C(C)c1cccnc1 (configuration not stated)	-2%	11µM*	7%	7.1µM*	-1%[57.1 µM]	?
O=C(/C=C/c1ccc(N2CCCCC2)c([N+](=O)[O-])c1)c1ccc(O)cc1	-19%	-2%	40µM*	-25%[12.7 µM]	28µM*	35µM*
Cc1ccc(Cl)cc1N1CCN(C(=O)c2cnn(-c3ccc(Cl)cc3)c2C2CCNCC2)CC1	/	/	?	8.9µM*	-28%	30%
O=c1[nH]c(S)c(/C=C2\C=Nc3ccccc32)s1	-23%	?	11µM*	14µM*	?	?
O=[N+]([O-])c1ccc(NC(=S)NCc2ccncc2)cc1	/	17%	-27%	13%[59 µM]	-31%	-2%
Cc1oc(-c2cccc(Cl)c2)nc1CN1CCCC(C(=O)NC(C)c2ccc3c(c2)OCCO3)C1 (configuration not stated)	/	6%	?	50µM*	?	21%
C=CCc1c(C)nc(-c2ccccc2)nc1N/N=C(\C)c1ccccc1	-5%	45µM*	-33%	?	-28%	31%
O=C1CCCc2cc3c(cc21)CCCC3	/	/	/	/	14%	14%[57 µM]
COc1ccc(-c2cn3c(C)c(C(=O)N4CCN(c5ccc(F)cc5)CC4)sc3n2)cc1	/	5%	1%	-5%	-16%	27%
NC(=O)C1CCN(C(=O)c2cccc(S(=O)(=O)N3CCc4ccccc4C3)c2)CC1	1%	14%	-18%	-12%	0%	16%
CC1(OC(=O)c2ccc(Cl)nc2)C(=O)C=c2cc(-c3ccsc3)ncc2=C1OC(=O)C1CCCC1 (configuration not stated)	/	6%	/	/	/	/
CCOc1cc(CN2CCCCCC2)ccc1OC	28%	-7%	?	/	2.2µM*	-14%
COc1ccccc1CNC(=O)c1c2c(nc3ccccc13)C(=O)N(C1CCCCC1)C2	/	/	0%	3%[59 µM]	-16%	59%
COC(CNC(=O)c1ccc(Cn2c(=S)[nH]c3cc4c(cc3c2=O)OCO4)cc1)OC	-19%	15%	?	?	22µM*	26%
O=C(NC(=S)Nn1cnnc1)c1ccccc1Br	/	25µM*	-28%	-127%[59 µM]	-15%	?
CS(=O)(=O)c1ccc(S(=O)CC(=O)OCc2ccccc2)c([N+](=O)[O-])c1 (configuration not stated)	-7%	-27%	-21%	10µM*	-15%	24%
Cc1[nH]c2ccc(F)cc2c1CCN(Cc1ccco1)C(=S)NC(C)(C)C	/	2%	/	?	?	18%
O=C1C2C(c3ccccc3)CC=CC2C(c2cccc(Br)c2)N1Cc1ccccc1 (configuration not stated)	/	0%	/	/	-10%	6%
